The supplement of paper PMC7595190
A number with no mark means an inactive call.

How the values were obtained:
Experiment in all cases: CellTox Green cytotoxicity fluorescence relative to DMSO vehicle (fold of vehicle RFU); higher = more cell death (loss of membrane integrity), active = 2 or more
[1] = system: CMK
Summary of the method: (§1)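 Cytotoxicity, a measure of lost membrane integrity, is reported as fluorescence expressed as fold of the DMSO vehicle. For this, MV4-11, CMK and Kasumi-1 cells (4.0 × 10^4 per well) were seeded with CellTox Green reagent in 96-well black optical-bottom plates. Individual compounds from the Selleckchem apoptosis library, diluted in DMSO, were tested at final 0.01, 0.1 and 1 µM against a 0.1% DMSO vehicle. Fluorescence was read at Ex 485 nm and Em 520 nm after 24, 48 and 72 h at 37 °C, 5% CO2.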

[2] = system: Kasumi-1
Summary of the method: as §1

[3] = system: MV4-11
Summary of the method: as §1

SMILES	CellTox Green cytotoxicity fluorescence ([1]; 0.01 µM, 24 h)	CellTox Green cytotoxicity fluorescence ([1]; 0.01 µM, 48 h)	CellTox Green cytotoxicity fluorescence ([1]; 0.01 µM, 72 h)	CellTox Green cytotoxicity fluorescence ([1]; 0.1 µM, 24 h)	CellTox Green cytotoxicity fluorescence ([1]; 0.1 µM, 48 h)	CellTox Green cytotoxicity fluorescence ([1]; 0.1 µM, 72 h)	CellTox Green cytotoxicity fluorescence ([1]; 1 µM, 24 h)	CellTox Green cytotoxicity fluorescence ([1]; 1 µM, 48 h)	CellTox Green cytotoxicity fluorescence ([1]; 1 µM, 72 h)	CellTox Green cytotoxicity fluorescence ([2]; 0.01 µM, 24 h)	CellTox Green cytotoxicity fluorescence ([2]; 0.01 µM, 48 h)	CellTox Green cytotoxicity fluorescence ([2]; 0.01 µM, 72 h)	CellTox Green cytotoxicity fluorescence ([2]; 0.1 µM, 24 h)	CellTox Green cytotoxicity fluorescence ([2]; 0.1 µM, 48 h)	CellTox Green cytotoxicity fluorescence ([2]; 0.1 µM, 72 h)	CellTox Green cytotoxicity fluorescence ([2]; 1 µM, 24 h)	CellTox Green cytotoxicity fluorescence ([2]; 1 µM, 48 h)	CellTox Green cytotoxicity fluorescence ([2]; 1 µM, 72 h)	CellTox Green cytotoxicity fluorescence ([3]; 0.01 µM, 24 h)	CellTox Green cytotoxicity fluorescence ([3]; 0.01 µM, 48 h)	CellTox Green cytotoxicity fluorescence ([3]; 0.01 µM, 72 h)	CellTox Green cytotoxicity fluorescence ([3]; 0.1 µM, 24 h)	CellTox Green cytotoxicity fluorescence ([3]; 0.1 µM, 48 h)	CellTox Green cytotoxicity fluorescence ([3]; 0.1 µM, 72 h)	CellTox Green cytotoxicity fluorescence ([3]; 1 µM, 24 h)	CellTox Green cytotoxicity fluorescence ([3]; 1 µM, 48 h)	CellTox Green cytotoxicity fluorescence ([3]; 1 µM, 72 h)
Fc1ccc(CNc2ncnc3ccc(F)cc23)cc1 [Spautin-1]	0.96	1.08	1.16	0.971	0.943	0.916	0.983	0.967	0.917	1.03	1.04	0.987	1	1	0.997	1.04	1.01	1.01	0.982	0.965	0.962	0.962	0.942	0.936	1.03	1.02	1.02
N#CC(=Cc1ccc(-c2cc(Cl)ccc2Cl)o1)C(=O)Nc1cccc2ncccc12	0.949	0.938	0.947	0.993	0.99	0.992	1	1.05	1.03	1	0.958	0.958	0.998	0.979	0.979	0.939	0.916	0.917	1.01	0.987	0.982	0.998	0.992	1.01	0.969	0.985	0.984
CC(C)c1ccccc1Cc1cc(C(=O)Nc2ccc(S(=O)(=O)c3ccccc3C(C)(C)C)cc2)c(O)c(O)c1O	0.947	0.942	0.932	0.932	0.922	0.947	0.924	1.51	1.6	0.977	0.911	0.915	0.951	0.94	0.932	0.94	0.909	0.919	0.952	0.952	0.957	0.956	0.944	0.945	0.933	1.16	1.84
CC(C)[C@H](CO)Nc1nc(Nc2cccc(Cl)c2)c2ncn(C(C)C)c2n1 [Purvalanol A]	0.988	1	1	0.992	1	0.965	0.987	1.02	1.02	0.997	0.989	0.974	0.983	0.965	0.974	0.928	0.948	0.923	1.01	1.02	1.03	1.03	1.04	1.04	1	1.06	1.07
O=C(O)CSc1cc(NS(=O)(=O)c2ccc(Br)cc2)c2ccccc2c1O	0.973	0.966	0.955	0.961	0.961	0.969	0.984	1.03	1.03	1.05	0.997	1.01	0.985	0.972	0.997	0.98	1.03	1.08	0.99	0.983	0.99	0.988	0.985	0.989	0.983	0.997	1.03
C=CC(=O)N1CCN(C(=O)CNc2cc(I)c(Cl)cc2O)CC1 [K-Ras(G12C) inhibitor 12]	1.01	0.986	0.963	0.999	0.997	0.992	0.992	1	1.02	0.989	1.01	1	1.01	0.982	0.979	0.995	0.964	0.958	0.959	0.976	0.971	0.991	0.991	1.01	0.993	0.996	1.03
CC(=NNC(=S)N1CCC1)c1ccccn1	0.934	0.962	1.02	0.922	1.29	1.42	1.04	1.42	1.4	1.01	1.03	1.19	0.971	1.18	1.6	1.02	1.25	1.49	0.984	1.31	2.11 (active)	0.983	1.53	2.27 (active)	1.02	1.38	1.68
CN1CCN(CCCNc2ncc(Cl)c(-c3cc4c(C(=O)NC5CC5)cccc4s3)n2)CC1	0.99	0.985	0.953	0.97	0.978	0.95	0.956	0.993	1	0.943	0.931	0.891	0.958	0.947	0.949	0.953	1.03	1.01	0.979	0.976	0.987	0.956	0.966	0.965	0.903	0.93	0.926
COc1ccc(C2=N[C@@H](c3ccc(Cl)cc3)[C@@H](c3ccc(Cl)cc3)N2C(=O)N2CCNC(=O)C2)c(OC(C)C)c1 [Nutlin-3]	0.981	0.982	0.971	1	1.01	1.03	1.02	1.01	1.03	1.02	1.01	0.998	0.977	0.977	0.959	1.01	1.01	1.05	0.981	1	0.995	0.991	0.999	1.03	1.01	1.24	1.46
O=C(NS(=O)(=O)c1ccc(Br)s1)c1ccc(Cl)cc1Cl [Tasisulam]	0.98	0.972	0.934	0.99	0.99	0.959	0.986	1	0.903	1.02	1.02	1.01	1.01	0.99	0.984	0.975	0.963	0.96	0.957	0.955	0.954	0.99	0.984	0.992	1	0.989	1
C/C(=N\NC(=O)c1cccc(S(=O)(=O)N2CCOCC2)c1)c1cc(Cl)ccc1O	0.984	0.991	1.04	0.936	0.956	0.969	0.942	0.907	0.774	0.938	0.949	0.96	0.974	0.986	0.968	0.937	1.02	1.05	0.971	0.97	0.966	0.98	0.978	0.972	0.953	1.06	1.17
CC(C)c1cc2c(N3CCN(C4=NCC(C)(C)S4)CC3)ncnc2s1 [MI-3 (Menin-MLL Inhibitor)]	0.943	0.954	0.984	0.923	0.941	0.923	–	–	–	0.955	0.967	0.974	0.987	1.01	0.966	–	–	–	0.931	0.933	0.927	0.883	0.889	0.876	0.961	0.951	0.95
